Assay results published in the supplement of paper PMC10849652.
Targets with a hit are over-represented here; the source holds about 7,900 in all. About 0.6% of all pairs of compound and target were hits.

How the values were obtained:
Assay in all cases: log2 fold change, soluble protein after heating vs DMSO (PISA); higher = thermal stabilisation; K562 cells, 10 uM, 30 min; active = over 0.2 and 3.5 SD of the protein, either way, in both replicates (recomputed)
[1] = compound: NC(=O)Nc1cc(-c2cccc(F)c2)sc1C(=O)N[C@H]1CCCNC1
Outline: (§1)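 Values are thermal stability changes relative to control samples and are taken from duplicates. They are stated as log2 fold changes. Before quantification by TMTpro 16plex LC-MS/MS with equalised channel sums, K562 cells at 2×10^6 cells/mL were treated with 10 μM compound for 30 min, heated in aliquots for 3 min across 48°C-58°C, pooled, extracted in PBS with 0.5% NP-40 at 4°C, and centrifuged at 21,000xg for 90 min to give the soluble supernatant.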

[2] = compound: NC(=O)c1cnc(N[C@@H]2CCCC[C@@H]2N)nc1Nc1cccc(-n2nccn2)c1
Outline: as §1

[3] = compound: NC1(c2ccc(-c3nc4ccn5c(=O)[nH]nc5c4cc3-c3ccccc3)cc2)CCC1
Outline: as §1

[4] = compound: NCC(=O)Nc1ccc(-n2nc(C(F)(F)F)cc2-c2ccc3c(ccc4ccccc43)c2)cc1
Outline: as §1

entinostat = compound: Nc1ccccc1NC(=O)c1ccc(CNC(=O)OCc2cccnc2)cc1 [entinostat]
Outline: as §1

vorinostat = compound: O=C(CCCCCCC(=O)Nc1ccccc1)NO [vorinostat]
Outline: as §1

citarinostat = compound: O=C(CCCCCCNC(=O)c1cnc(N(c2ccccc2)c2ccccc2Cl)nc1)NO [citarinostat]
Outline: as §1

silmitasertib = compound: O=C(O)c1ccc2c(c1)nc(Nc1cccc(Cl)c1)c1ccncc12 [silmitasertib]
Outline: as §1

[5] = compound: O=C1NC(=O)C(c2cnc3ccccn23)=C1c1cn2c3c(cc(F)cc13)CN(C(=O)N1CCCCC1)CC2
Outline: as §1

[6] = compound: c1cc(OCCN2CCCCC2)cc(-c2n[nH]c3ccc(-c4nnc[nH]4)cc23)c1
Outline: as §1

Measured: log2 fold change

H2AFX (UniProt P16104)
inactive: [1] 0.054 | [2] 0.245 | [3] 0.441 | [4] 0.041 | entinostat 0.132 | vorinostat 0.216 | citarinostat -0.035 | silmitasertib 0.08 | [5] 0.077 | [6] -0.083

HLTF (UniProt Q14527)
inactive: [1] -0.025 | [2] 0.037 | [3] -0.067 | [4] -0.043 | entinostat 0.069 | vorinostat -0.012 | citarinostat 0.008 | silmitasertib -0.095 | [5] -0.073 | [6] -0.101

GLCCI1 (UniProt Q86VQ1)
Sequence of UniProt Q86VQ1 (Q86VQ1 whole entry, looked up): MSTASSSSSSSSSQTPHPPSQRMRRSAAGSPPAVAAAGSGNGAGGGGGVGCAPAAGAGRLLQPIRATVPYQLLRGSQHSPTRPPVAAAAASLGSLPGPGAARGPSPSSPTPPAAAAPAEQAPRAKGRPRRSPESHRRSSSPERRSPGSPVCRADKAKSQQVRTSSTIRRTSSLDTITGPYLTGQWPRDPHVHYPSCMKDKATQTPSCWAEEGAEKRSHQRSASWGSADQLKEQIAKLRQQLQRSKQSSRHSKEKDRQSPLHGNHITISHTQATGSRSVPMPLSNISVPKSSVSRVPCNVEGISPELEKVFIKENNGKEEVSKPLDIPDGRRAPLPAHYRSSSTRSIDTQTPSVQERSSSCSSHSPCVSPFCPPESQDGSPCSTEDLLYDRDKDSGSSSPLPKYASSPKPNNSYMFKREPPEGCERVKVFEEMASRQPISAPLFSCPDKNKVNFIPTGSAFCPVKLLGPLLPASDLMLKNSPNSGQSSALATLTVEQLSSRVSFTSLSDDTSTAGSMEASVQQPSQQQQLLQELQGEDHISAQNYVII
inactive: [1] -0.12 | [2] 0.03 | [3] -0.024 | [4] 0.102 | entinostat 0.056 | vorinostat 0.158 | citarinostat 0.002 | silmitasertib -0.042 | [5] 0.01 | [6] -0.088

HHEX (UniProt Q03014)
Sequence of UniProt Q03014 (Q03014 whole entry, looked up): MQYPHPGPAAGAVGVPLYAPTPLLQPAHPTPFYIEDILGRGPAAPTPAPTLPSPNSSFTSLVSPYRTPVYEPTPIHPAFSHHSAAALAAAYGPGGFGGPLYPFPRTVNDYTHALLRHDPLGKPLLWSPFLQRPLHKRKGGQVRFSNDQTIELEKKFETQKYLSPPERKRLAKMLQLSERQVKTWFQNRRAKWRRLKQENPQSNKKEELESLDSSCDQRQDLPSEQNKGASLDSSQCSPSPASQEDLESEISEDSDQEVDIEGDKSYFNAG
inactive: [1] 0.04 | [2] 0.084 | [3] -0.054 | entinostat 0.045 | vorinostat 0.012 | citarinostat 0.029 | silmitasertib -0.018 | [5] 0.006 | [6] -0.016
active: [4] 0.568

FUCA2 (UniProt Q9BTY2)
Sequence of UniProt Q9BTY2 (Q9BTY2 whole entry, looked up): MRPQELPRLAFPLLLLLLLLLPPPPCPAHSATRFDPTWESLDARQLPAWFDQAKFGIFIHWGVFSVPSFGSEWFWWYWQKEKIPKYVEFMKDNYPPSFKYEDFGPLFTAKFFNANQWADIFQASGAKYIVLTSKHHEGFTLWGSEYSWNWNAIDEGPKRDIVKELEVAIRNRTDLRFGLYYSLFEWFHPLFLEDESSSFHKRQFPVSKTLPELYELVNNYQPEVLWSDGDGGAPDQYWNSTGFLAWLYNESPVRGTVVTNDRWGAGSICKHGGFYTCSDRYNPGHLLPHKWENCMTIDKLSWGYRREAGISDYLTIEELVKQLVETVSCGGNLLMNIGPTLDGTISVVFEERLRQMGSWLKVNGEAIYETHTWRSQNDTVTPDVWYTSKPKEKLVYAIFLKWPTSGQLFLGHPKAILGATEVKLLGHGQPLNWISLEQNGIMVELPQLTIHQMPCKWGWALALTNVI
inactive: [1] 0.004 | [2] -0.037 | [4] 0.013 | entinostat -0.03 | vorinostat -0.033 | citarinostat 0.042 | silmitasertib 0.032 | [5] 0.032
active: [3] -0.499 | [6] -0.551

FARS2 (UniProt O95363)
inactive: [1] -0.006 | [2] 0.003 | [3] -0.222 | [4] 0.012 | entinostat 0.028 | vorinostat 0.073 | citarinostat 0.022 | silmitasertib -0.027 | [5] -0.11 | [6] 0.005

FYB1 isoform 3 (UniProt O15117)
inactive: [1] -0.045 | [2] 0.007 | [3] 0.017 | [4] 0.02 | entinostat 0.025 | vorinostat -0.02 | citarinostat 0.093 | silmitasertib -0.097 | [5] -0.037 | [6] -0.002

GNPAT (UniProt O15228)
inactive: [1] 0.02 | [2] -0.008 | [3] -0.066 | [4] 0 | entinostat 0.021 | vorinostat -0.008 | citarinostat 0.041 | silmitasertib -0.041 | [5] -0.061 | [6] -0.02

FDXR isoform 7 (UniProt P22570)
inactive: [1] -0.03 | [2] -0.044 | [3] -0.083 | [4] -0.082 | entinostat -0.006 | vorinostat 0.084 | citarinostat 0.031 | silmitasertib -0.034 | [5] -0.197 | [6] -0.11

GSTO1 (UniProt P78417)
inactive: [1] -0.015 | [2] -0.002 | [3] 0.022 | [4] 0.001 | entinostat -0.022 | vorinostat 0.058 | citarinostat 0.039 | silmitasertib -0.047 | [5] 0.018 | [6] -0.022

IDH3A (UniProt P50213)
Sequence of UniProt P50213 (P50213 whole entry, looked up): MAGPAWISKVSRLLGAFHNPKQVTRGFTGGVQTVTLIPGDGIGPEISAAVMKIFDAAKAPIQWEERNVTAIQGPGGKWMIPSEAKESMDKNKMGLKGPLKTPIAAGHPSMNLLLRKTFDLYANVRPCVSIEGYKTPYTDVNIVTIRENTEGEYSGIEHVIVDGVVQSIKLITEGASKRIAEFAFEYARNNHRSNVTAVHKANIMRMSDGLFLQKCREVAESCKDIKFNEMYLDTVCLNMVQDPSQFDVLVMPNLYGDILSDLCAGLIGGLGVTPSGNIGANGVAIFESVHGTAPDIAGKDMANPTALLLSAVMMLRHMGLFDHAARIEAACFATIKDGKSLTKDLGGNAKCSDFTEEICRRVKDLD
inactive: [1] 0 | [2] -0.033 | [3] -0.062 | [4] -0.005 | entinostat -0.025 | vorinostat -0.029 | citarinostat 0.023 | silmitasertib -0.034 | [5] -0.021 | [6] 0.011

FNTB (UniProt P49356)
inactive: [1] -0.024 | [2] 0.09 | [3] 0.162 | [4] -0.035 | entinostat -0.079 | vorinostat -0.038 | citarinostat 0.054 | silmitasertib -0.019 | [5] 0.048 | [6] 0.002

GALNT11 (UniProt Q8NCW6)
Sequence of UniProt Q8NCW6 (Q8NCW6 whole entry, looked up): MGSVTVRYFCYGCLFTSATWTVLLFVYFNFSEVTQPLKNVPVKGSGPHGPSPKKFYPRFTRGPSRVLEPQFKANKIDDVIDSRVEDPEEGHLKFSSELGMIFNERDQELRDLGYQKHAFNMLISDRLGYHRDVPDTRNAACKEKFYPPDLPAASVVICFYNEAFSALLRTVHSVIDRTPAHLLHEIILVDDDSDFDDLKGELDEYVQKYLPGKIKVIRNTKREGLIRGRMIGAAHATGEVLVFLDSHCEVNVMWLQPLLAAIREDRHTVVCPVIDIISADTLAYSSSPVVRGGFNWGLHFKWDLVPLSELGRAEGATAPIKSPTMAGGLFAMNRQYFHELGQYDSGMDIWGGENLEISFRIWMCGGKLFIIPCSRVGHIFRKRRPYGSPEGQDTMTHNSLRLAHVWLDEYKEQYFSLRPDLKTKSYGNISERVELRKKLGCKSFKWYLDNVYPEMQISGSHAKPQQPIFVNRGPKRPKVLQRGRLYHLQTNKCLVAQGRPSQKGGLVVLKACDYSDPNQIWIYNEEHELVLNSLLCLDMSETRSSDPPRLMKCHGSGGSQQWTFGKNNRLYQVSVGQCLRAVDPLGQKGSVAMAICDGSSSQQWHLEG
inactive: [1] 0.001 | [2] -0.119 | [3] -0.224 | [4] -0.023 | entinostat -0.012 | vorinostat 0.01 | citarinostat 0.079 | silmitasertib 0.027 | [5] -0.021 | [6] 0.002

GAPVD1 isoform 6 (UniProt Q14C86)
inactive: [1] 0.009 | [2] -0.077 | [3] -0.139 | [4] -0.073 | entinostat 0.049 | vorinostat 0.063 | citarinostat 0.087 | silmitasertib 0.124 | [5] 0.003 | [6] -0.048

HSPA8 (UniProt E9PK54)
inactive: [1] 0.015 | [2] 0.023 | [3] -0.071 | [4] -0.136 | entinostat 0.061 | vorinostat -0.064 | citarinostat 0.068 | silmitasertib 0.028 | [5] 0.093 | [6] -0.027

HNRNPC isoform 2 (UniProt P07910)
Sequence of UniProt P07910 (P07910 whole entry, looked up): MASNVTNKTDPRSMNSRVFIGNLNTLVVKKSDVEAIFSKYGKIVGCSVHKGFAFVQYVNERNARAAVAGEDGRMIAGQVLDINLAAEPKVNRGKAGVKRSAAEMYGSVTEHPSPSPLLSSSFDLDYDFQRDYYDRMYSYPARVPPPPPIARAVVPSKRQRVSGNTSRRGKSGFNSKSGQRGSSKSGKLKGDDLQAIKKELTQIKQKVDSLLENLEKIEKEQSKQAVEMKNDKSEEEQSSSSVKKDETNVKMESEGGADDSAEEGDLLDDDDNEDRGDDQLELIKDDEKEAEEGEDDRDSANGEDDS
inactive: [1] -0.032 | [2] -0.049 | [3] 0.568 | [4] -0.037 | entinostat 0.148 | vorinostat -0.041 | citarinostat -0.062 | silmitasertib 0.199 | [5] 0.104 | [6] -0.252

GMEB2 (UniProt Q9UKD1)
Sequence of UniProt Q9UKD1 (Q9UKD1 whole entry, looked up): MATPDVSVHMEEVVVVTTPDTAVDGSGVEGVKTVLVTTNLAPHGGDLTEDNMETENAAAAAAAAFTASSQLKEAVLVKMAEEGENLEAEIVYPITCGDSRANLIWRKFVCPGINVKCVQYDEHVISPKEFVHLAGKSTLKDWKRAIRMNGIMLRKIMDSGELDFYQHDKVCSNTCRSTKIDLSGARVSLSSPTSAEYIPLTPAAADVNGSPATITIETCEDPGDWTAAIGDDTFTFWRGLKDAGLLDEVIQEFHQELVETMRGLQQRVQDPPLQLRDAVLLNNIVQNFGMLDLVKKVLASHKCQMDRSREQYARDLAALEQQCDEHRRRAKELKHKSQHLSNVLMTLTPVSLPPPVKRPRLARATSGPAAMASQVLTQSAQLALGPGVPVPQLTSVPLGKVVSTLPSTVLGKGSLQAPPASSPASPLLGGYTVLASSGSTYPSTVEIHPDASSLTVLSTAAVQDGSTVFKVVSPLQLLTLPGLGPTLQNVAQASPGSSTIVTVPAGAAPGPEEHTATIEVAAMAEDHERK
inactive: [1] -0.039 | [2] -0.079 | [3] 0.056 | [4] -0.119 | entinostat 0.064 | vorinostat 0.063 | citarinostat 0.086 | silmitasertib 0.044 | [5] -0.194 | [6] -0.037

GNAI3 (UniProt P08754)
Sequence of UniProt P08754 (P08754 whole entry, looked up): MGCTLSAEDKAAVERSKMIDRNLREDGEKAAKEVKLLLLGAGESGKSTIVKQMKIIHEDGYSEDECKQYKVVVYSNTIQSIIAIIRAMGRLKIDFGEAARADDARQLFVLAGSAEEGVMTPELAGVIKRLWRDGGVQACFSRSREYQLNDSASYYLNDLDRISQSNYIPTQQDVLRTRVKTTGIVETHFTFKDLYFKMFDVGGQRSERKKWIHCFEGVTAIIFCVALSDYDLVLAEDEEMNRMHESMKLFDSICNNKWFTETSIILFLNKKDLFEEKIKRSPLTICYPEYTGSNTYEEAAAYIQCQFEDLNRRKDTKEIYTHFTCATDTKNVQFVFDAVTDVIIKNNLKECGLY
inactive: [1] -0.016 | [2] 0.022 | [3] -0.046 | [4] 0.003 | entinostat -0.04 | vorinostat -0.016 | citarinostat -0.018 | silmitasertib 0.052 | [5] -0.027 | [6] -0.076

H2AZ1 (UniProt P0C0S5)
inactive: [1] 0.067 | [2] 0.258 | [3] 0.444 | [4] -0.038 | entinostat 0.135 | vorinostat 0.19 | citarinostat -0.058 | silmitasertib 0 | [5] 0.086 | [6] -0.032

GDE1 (UniProt Q9NZC3)
inactive: [1] -0.001 | [2] 0.058 | [3] 0.094 | [4] -0.01 | entinostat -0.065 | citarinostat 0.024 | silmitasertib -0.086 | [5] -0.008 | [6] 0.032

HAUS4 (UniProt Q9H6D7)
inactive: [1] 0.067 | [2] -0.165 | [3] 0.229 | [4] -0.089 | entinostat 0.12 | vorinostat 0.01 | citarinostat -0.106 | silmitasertib 0.095 | [5] 0.088 | [6] -0.08

GLUL (UniProt P15104)
inactive: [1] 0.059 | [2] -0.104 | [3] 0.061 | [4] 0.018 | entinostat -0.009 | vorinostat 0.04 | citarinostat -0.024 | silmitasertib 0.032 | [5] -0.012 | [6] -0.087

FBXO3 (UniProt Q9UK99)
Sequence of UniProt Q9UK99 (Q9UK99 whole entry, looked up): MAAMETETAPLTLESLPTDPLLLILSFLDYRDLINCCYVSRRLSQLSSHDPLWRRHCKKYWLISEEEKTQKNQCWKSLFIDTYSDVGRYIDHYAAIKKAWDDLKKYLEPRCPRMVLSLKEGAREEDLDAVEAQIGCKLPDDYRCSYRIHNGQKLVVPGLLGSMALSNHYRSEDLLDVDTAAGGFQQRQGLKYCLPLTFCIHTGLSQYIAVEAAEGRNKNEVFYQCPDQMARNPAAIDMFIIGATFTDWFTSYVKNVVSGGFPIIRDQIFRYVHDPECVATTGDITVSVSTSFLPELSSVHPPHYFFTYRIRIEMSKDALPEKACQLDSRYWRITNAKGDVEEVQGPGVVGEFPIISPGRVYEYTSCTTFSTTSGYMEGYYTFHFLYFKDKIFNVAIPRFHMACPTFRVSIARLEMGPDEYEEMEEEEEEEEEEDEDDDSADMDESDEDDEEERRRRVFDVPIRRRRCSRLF
inactive: [1] -0.034 | [2] -0.013 | [3] -0.202 | [4] -0.013 | entinostat -0.039 | vorinostat 0.011 | citarinostat 0.016 | silmitasertib -0.003 | [5] 0.001 | [6] -0.12

FEN1 (UniProt P39748)
inactive: [1] -0.022 | [2] -0.154 | [3] -0.28 | [4] -0.157 | entinostat 0.034 | vorinostat 0.246 | citarinostat 0.111 | silmitasertib -0.1 | [5] -0.129 | [6] 0.035

GOPC (UniProt Q9HD26)
inactive: [1] -0.055 | [2] -0.011 | [3] 0.15 | [4] -0.002 | entinostat -0.092 | vorinostat -0.038 | silmitasertib 0.029 | [5] 0.265

GTF3C4 (UniProt Q9UKN8)
inactive: [1] -0.015 | [2] -0.012 | [3] -0.077 | [4] -0.04 | entinostat 0.024 | vorinostat -0.103 | citarinostat 0.04 | silmitasertib 0.03 | [5] -0.013 | [6] -0.019

FIS1 (UniProt Q9Y3D6)
inactive: [1] -0.013 | [2] 0.075 | [3] 0.002 | [4] 0.133 | entinostat -0.004 | vorinostat -0.027 | citarinostat 0.051 | silmitasertib -0.017 | [5] -0.03 | [6] -0.006

IFRD2 isoform 2 (UniProt Q12894)
Sequence of UniProt Q12894 (Q12894 whole entry, looked up): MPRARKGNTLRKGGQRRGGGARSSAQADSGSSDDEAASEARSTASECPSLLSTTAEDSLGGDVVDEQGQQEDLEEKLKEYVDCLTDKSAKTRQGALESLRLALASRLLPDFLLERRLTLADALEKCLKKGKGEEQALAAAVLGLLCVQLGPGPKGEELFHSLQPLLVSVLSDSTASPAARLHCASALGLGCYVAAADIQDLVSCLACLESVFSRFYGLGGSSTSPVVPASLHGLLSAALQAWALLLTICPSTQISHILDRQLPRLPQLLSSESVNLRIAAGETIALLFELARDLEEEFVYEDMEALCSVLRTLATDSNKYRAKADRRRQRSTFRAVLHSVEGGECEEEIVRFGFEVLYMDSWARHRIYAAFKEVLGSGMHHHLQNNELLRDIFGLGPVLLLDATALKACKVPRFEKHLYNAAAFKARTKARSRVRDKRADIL
inactive: [1] -0.044 | [2] -0.279 | [3] 0.003 | [4] 0.11 | entinostat -0.2 | vorinostat -0.244 | citarinostat -0.028 | silmitasertib 0.276 | [5] -0.008 | [6] 0.046

IFT74 (UniProt Q96LB3)
inactive: [1] 0.035 | [2] 0.009 | [3] 0.135 | [4] 0.045 | entinostat -0.091 | vorinostat 0.101 | citarinostat 0.171 | silmitasertib -0.187 | [5] -0.021 | [6] 0.06

ICAM1 (UniProt P05362)
Sequence of UniProt P05362 (P05362 whole entry, looked up): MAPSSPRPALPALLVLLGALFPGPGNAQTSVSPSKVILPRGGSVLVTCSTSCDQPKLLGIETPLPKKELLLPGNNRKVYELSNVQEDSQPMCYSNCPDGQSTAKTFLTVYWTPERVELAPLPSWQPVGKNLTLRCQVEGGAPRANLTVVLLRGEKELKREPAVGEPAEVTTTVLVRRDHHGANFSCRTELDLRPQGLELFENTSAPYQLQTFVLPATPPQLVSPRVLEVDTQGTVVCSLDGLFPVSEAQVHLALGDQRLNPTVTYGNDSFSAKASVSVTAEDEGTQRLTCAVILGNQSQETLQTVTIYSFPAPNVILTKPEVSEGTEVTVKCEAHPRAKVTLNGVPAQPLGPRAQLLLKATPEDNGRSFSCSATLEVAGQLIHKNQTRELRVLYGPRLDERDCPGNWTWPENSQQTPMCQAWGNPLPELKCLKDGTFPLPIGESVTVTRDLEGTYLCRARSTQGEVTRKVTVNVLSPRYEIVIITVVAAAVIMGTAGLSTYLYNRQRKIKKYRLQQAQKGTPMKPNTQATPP
inactive: [1] 0.016 | [2] 0.109 | [3] 0.087 | [4] 0.008 | entinostat -0.026 | vorinostat -0.008 | citarinostat 0.024 | silmitasertib -0.028 | [5] -0.07 | [6] -0.06
